# Compound activity deposited in PubChem by several laboratories.
# The list is not random: actives were taken first. Their share in the collection is about 1.2%.
# GASC-1 inh = inhibitors of GASC-1 histone demethylase, primary screen, biochemical, fluorescence, DELFIA europium. GST-JMJD2C(1-420) H3K9me3 demethylation. 330,000 tested, 0.069% active. inhibition, % at 2.35 µM. AID 2099, 2009;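 active = more than half of a compound's replicate wells show inhibition beyond 50%, single wells judged on their own value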;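 also: signal counts dimethyl H3K9 product captured on neutravidin plate; 0% = median of DMSO wells and 100% = 0.3 times that DMSO median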
# VLA-4 inh = inhibition in human VLA-4 binding assay, primary screen, VLA-4 allosteric modulator project, MLPCN library, flow cytometry, VLA-4 expressing cells | Integrin alpha-4 (Homo sapiens), P13612 | ligand binding flow cytometry | inhibition, % (about 7 µM as worked out from the volumes in the protocol) | 330,000 tested, 0.2% active | AID 2557, 2010; in the data active = inhibition above about 50%
# p-CIP stab down = p/CIP-EGFP fusion destabilizers, primary screen, fluorescence, F442A cells; 16 h; decrease of EGFP signal, % at 10 µM; 290,000 tested, 0.01% active; AID 1984, 2009;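 active = EGFP signal decrease of at least 30% at 10 µM or well 3 SD below plate mean, unless failing retest; inactive = the rest, including hits failing retest or dose response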
# GPR7 antag = GPR7 receptor antagonists, primary screen, cell-based, fluorescence, single concentration. 290,000 tested, 1.1% active. inhibition, % at 4.4 µM. Neuropeptides B/W receptor type 1 (Homo sapiens), P48145. GPR7-expressing cells, fluorescence antagonist assay. AID 1861, 2009; in the data active = inhibition above about 16%, passing the limit was not always enough;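 also: cells stimulated with the agonist NPW; 0% = agonist with vehicle and 100% = vehicle without agonist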
# GPR7 antag conf = GPR7 receptor antagonists, confirmation, cell-based, fluorescence, single concentration | shares compounds with GPR7 antag | GPR7-expressing cells, calcium fluorescence antagonist mode | inhibition, % at 4.4 µM | 2,400 tested, 52% active | AID 1952, 2009; in the data active = inhibition above about 24%;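 also: stimulated with the GPR7 agonist NPW; 0% = agonist plus vehicle and 100% = vehicle alone without agonist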
# MCHR1 antagonist = MCHR1 antagonists in cells, counter-screen for GPR7 antagonist project, cell-based, fluorescence, human | 2,400 tested, 62% active | shares compounds with GPR7 antag | AID 2148, 2009 | inhibition, % at 4.4 µM | MCHR1-expressing cells, fluorescence antagonist assay; in the data active = inhibition above about 22%;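 also: 0% = vehicle with agonist and 100% = vehicle without agonist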
# * hit, by the source's call; · = not tested or not shown.
SMILES,GASC-1 inh,VLA-4 inh,p-CIP stab down,GPR7 antag,GPR7 antag conf,MCHR1 antagonist
Cn1nnnc1SCC(=O)Nc1ccc(Oc2ccccc2)cc1,10,5,-5,22*,14,18
Cc1ccc(C(=O)c2cc([N+](=O)[O-])ccc2N2CCCCC2)c(C)c1,1,14,-14,6,·,·
COc1ccc(Oc2c(Cl)cnn(-c3ccc(C)cc3)c2=O)cc1,0,-2,-9,32*,63*,1
Cc1ccc(S(=O)(=O)N2[C@@H](c3ccc(Cl)c(Cl)c3)C(C(=O)O)=C[C@H]2C(C)(C)C)cc1,38,31,·,·,·,·
CCOc1ccc(-c2cc(NC(=O)c3c(F)cccc3F)c(C(=O)O)s2)cc1,8,3,4,51*,26*,28*
O=C(Nc1ccc(S(=O)(=O)Nc2ccc(F)cc2)cc1)c1ccc(CN2CCOCC2)cc1,-4,11,-20,30*,66*,77*
COC(=O)C1CCN(C(=O)COC(=O)CCc2nc3ccccc3c(=O)[nH]2)CC1,-4,9,-4,-12,·,·
CC(C)=NOc1nc(NC(=O)NS(=O)(=O)c2ccccc2Cl)nc(N(C)C)n1,-22,2,·,·,·,·
COc1ccc(C2OC(=O)CC2C(=O)NC2CCCCCC2)cc1OC (stereo not drawn),4,-1,-3,26*,-9,-2
CC(C)(C)Sc1ccc([N+](=O)[O-])cc1C(=O)Nc1ccncc1,-9,-4,-2,-4,·,·
CN(CC(=O)Nc1ccccc1Cl)CC(=O)Nc1sc2c(c1C(N)=O)CCC2,-1,-15,·,·,·,·
COc1ccc(Nc2nc(C)cc(C)c2C(N)=O)c(OC)c1,4,11,-21,-15,·,·
CCOC(=O)Cc1csc(NC(=O)COc2ccc(N(C)S(=O)(=O)c3ccc(C)cc3)cc2)n1,1,-2,11,32*,27*,67*
Cc1cc(C)nc(NC(N)=NC2CCCCC2)n1,1,12,1,-4,·,·
CC(C)C[C@H]1CN=C(Nc2ccccc2)N1CCCCc1ccccc1,0,4,-13,39*,39*,27*
Cc1cccc(NC(=S)NC(=O)Cc2ccccc2)c1C,2,1,0,24*,34*,18
Cc1ccc(C)c(N2CCN(CCCNC(=O)CCC(=O)N3CCOc4ccc(Cl)cc43)CC2)c1,-12,10,0,29*,50*,79*
Cc1nonc1CN(C)C(=O)c1cc(COc2ccc(F)cc2Cl)on1,9,5,-4,30*,24,26*
CCc1cc(=O)oc2c3c(cc(OCC(=O)NCc4ccco4)c12)OC(C)(C)CC3,-2,29,1,41*,15,32*
CC(=O)Nc1ccc(S(=O)(=O)Oc2cccc(/C=N/N=C3/NC(=O)C(CC(=O)O)S3)c2)cc1 (stereo not drawn),14,15,-8,-2,·,·
CC#CCN(CC#CC)S(=O)(=O)c1ccc(-n2cnnn2)c(OC)c1,-5,1,8,24*,11,5
C#CCN(C)Cc1ccccc1,16,-6,-16,-12,·,·
O=C(Nc1ccc(Cl)c(C(F)(F)F)c1)NC1CC2CCCC(C1)N2Cc1ccccc1 (stereo not drawn),35,5,2,27*,45*,87*
CCc1ccc2c(CN(C)Cc3ccc(OC(F)F)c(OC)c3)cc(=O)oc2c1,-2,16,-15,-3,·,·
COc1ccccc1-c1nnc2sc(COc3ccc(F)cc3)nn12,-2,-7,3,42*,17,52*
SMILES,GASC-1 inh,VLA-4 inh,p-CIP stab down,GPR7 antag,GPR7 antag conf,MCHR1 antagonist
Cc1ccccc1OCCn1cnc2cc([N+](=O)[O-])ccc2c1=O,0,0,-7,26*,27*,55*
COc1ccc(N2CCN(C3CCCN(C(=O)CN4CCCC4=O)C3)CC2)cc1 (stereo not drawn),-20,-122,1,-6,·,·
N=c1n(Cc2ccccc2)c2ccccc2n1CC(O)COc1ccc(Cl)cc1Cl (stereo not drawn),-16,·,-20,28*,77*,98*
Cc1ccc(N(C(=O)c2csnn2)C(C(=O)NC2CCCC2)c2ccncc2)c(C)c1 (stereo not drawn),-4,-2,-19,41*,-7,-7
CN(CC(O)Cn1c2ccccc2c2ccccc21)S(C)(=O)=O (stereo not drawn),-5,4,-3,0,·,·
O=C1CCCN2N=C(SCC(=O)N3N=C(c4ccc(Br)cc4)CC3c3ccc(F)cc3)SC2=N1 (stereo not drawn),4,4,-24,22*,-11,-2
COC(=O)CNC(=O)c1c(-c2ccccc2Cl)noc1C,-19,-2,-27,23*,-1,2
CN1CCN(c2nc(-c3ccncc3)nc3ccccc23)CC1,-10,1,-8,-8,·,·
COc1cc(C(C(=O)NC2CCCCC2)N(C(=O)Cc2c[nH]c3ccccc23)c2ccccc2C)cc(OC)c1OC (stereo not drawn),14,22,-1,4,·,·
Cc1ccc(/C=C/C(=O)c2ccc(C)cc2)cc1,-12,19,-4,-6,·,·
CCN1CCN(CCNC(=O)c2ccc(/C=C3/Sc4ccccc4N(Cc4cccc(Cl)c4)C3=O)cc2)CC1,-20,-8,-6,13,·,·
CCOc1ccc(C2CC(c3cccc(Cl)c3)n3nc(N)nc3N2)cc1 (stereo not drawn),-6,11,-3,-2,·,·
CN(C)CCCN(C(=O)c1cc(-c2cccs2)nc2ccccc12)c1nc2ccc(F)cc2s1,-17,-2,-6,30*,58*,58*
CC(C)n1c(-c2ccco2)csc1=Nc1cccnc1,-18,-1,-18,30*,36*,52*
O=C(Nc1c(C(=O)N2CCCC2)cnn1-c1ccccc1)c1cccc(F)c1,-7,4,5,-10,·,·
CCOc1ccccc1-n1c(C)nc2cc(C(=O)O)ccc21,3,12,0,28*,-28,2
O=C(CSc1nnc(Cc2cccs2)n1Cc1ccco1)Nc1cccc(Cl)c1,-1,11,3,21*,25*,33*
COc1ccc2cc(C(=O)NCc3ccccc3)c(=O)oc2c1,-14,-4,1,34*,12,1
CC(=O)c1ccc(NC(=O)COC(=O)CCN2C(=O)c3cccc([N+](=O)[O-])c3C2=O)cc1,4,-7,-2,-2,·,·
COc1ccc(CCC(=O)OCC(=O)NCc2ccccc2)cc1,12,6,·,·,·,·
NS(=O)(=O)c1cccc(NC(=O)COC(=O)CC2CC3CCC2C3)c1 (stereo not drawn),8,-10,2,36*,-6,-6
